Laboratory results as given in PubChem BioAssay (EPA / NIEHS).
Results filed as inconclusive are left out. Calls of active or inactive are those of the source. How the source made its calls, unless noted: active means hit-call score of the fitted dose curve at least 0.9, where 1 is the maximum; inconclusive means response in the unintended direction; inactive means score below 0.9.

Key:
[1] = TOX21_p53_BLA_p2_viability: Viability Assessment in the Tox21 HCT-116 p53 Agonism Beta-lactamase Assay, Phase 2 (AID 2283591);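 further: actives lower the ATP signal meaning cytotoxicity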
Method in brief: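 Cytotoxicity readout: CellTiter-Glo ATP luminescence, 30 min at room temperature, after the beta-lactamase read. Cells were HCT116 exposed 16 h at 37C to compounds pin-transferred at 217-fold dilution from DMSO stocks.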

[2] = molecular target: Cellular tumor antigen p53 (Homo sapiens) (UniProt P04637); experiment: TOX21_p53_BLA_p2_ratio: Tox21 HCT-116 p53 Agonism Beta-lactamase Assay, Ratio, Phase 2 (AID 2283592)
Method in brief: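 Ratio endpoint: beta-lactamase cleavage of CCF4-AM, blue (460 nm) over green (530 nm). HCT116 reporter line; 16 h treatment, 37C; substrate 2 h RT.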

[3] = TOX21_p53_BLA_p3_viability: Viability Assessment in the Tox21 HCT-116 p53 Agonism Beta-lactamase Assay, Phase 3 (AID 2283593);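 further: cells exposed to compound for 16 h before reading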
Method in brief: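 Cellular ATP was quantified by CellTiter-Glo luminescence, read after 30 min at room temperature. Beforehand, HCT116 cells (4000/well) received compound 5 h post-seeding, 217-fold diluted from DMSO, then incubated 16 h at 37C.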

[4] = molecular target: Cellular tumor antigen p53 (Homo sapiens) (UniProt P04637); experiment: TOX21_p53_BLA_p3_ratio: Tox21 HCT-116 p53 Agonism Beta-lactamase Assay, Ratio, Phase 3 (AID 2283596)
Method in brief: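 Cells were seeded at 4000/well, rested 5 h at 37C, then dosed with DMSO compound solutions (217-fold dilution) for 16 h. CCF4-AM substrate was loaded for 2 h at room temperature, and the 460/530 nm emission ratio was fitted for gain of signal versus DMSO.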

[5] = TOX21_p53_BLA_p4_viability: Viability Assessment in the Tox21 HCT-116 p53 Agonism Beta-lactamase Assay, Phase 4 (AID 2283597);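 further: hits lower the luminescence signal meaning cytotoxicity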
Method in brief: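 Cytotoxicity was inferred from loss of CellTiter-Glo luminescence. HCT116 cells had been dosed with compounds after 5 h plating, incubated 16 h at 37C and 5% CO2, and exposed to the CCF4-AM substrate for 2 h.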

[6] = molecular target: Cellular tumor antigen p53 (Homo sapiens) (UniProt P04637); experiment: TOX21_p53_BLA_p5_ratio: Tox21 HCT-116 p53 Agonism Beta-lactamase Assay, Ratio, Phase 5 (AID 2283599)
Method in brief: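 Beta-lactamase reporter ratio (blue 460 nm over green 530 nm, 405 nm excitation) after 2 h CCF4-AM loading, in HCT-116 cells exposed 16 h at 37 C to compounds pinned at 217-fold dilution. Increases relative to DMSO baseline scored.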

[7] = molecular target: Cellular tumor antigen p53 (Homo sapiens) (UniProt P04637); experiment: TOX21_p53_BLA_p4_ratio: Tox21 HCT-116 p53 Agonism Beta-lactamase Assay, Ratio, Phase 4 (AID 2283601)
Method in brief: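 Signal is the blue/green (460nm/530nm) ratio of cleaved versus uncleaved CCF4-AM substrate, read after 2 h substrate loading. Cells were HCT116 carrying the p53-responsive beta-lactamase reporter, dosed 16 h at 37C, 5% CO2; CellTiter-Glo measured in parallel.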

[8] = TOX21_p53_BLA_p5_viability: Viability Assessment in the Tox21 HCT-116 p53 Agonism Beta-lactamase Assay, Phase 5 (AID 2283600)
Method in brief: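 Luciferase-coupled ATP quantitation of cells treated for 16 h (37C, 5% CO2) with test chemicals delivered in DMSO via a 217-fold dilution; 4000 cells/well; reagent incubated 30 min at room temperature before luminescence reading.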

PGR (gene 5241) [9] = molecular target: PGR (gene 5241) (UniProt P06401); experiment: TOX21_PR_BLA_Followup_Agonist_ratio: Tox21 HEK293 Progesterone Receptor (PR) Agonism Beta-lactamase Follow-Up Assay, Ratio (AID 2283933)
Method in brief: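 Beta-lactamase reporter readout: ratio of cleaved (ch2) to uncleaved (ch1) substrate after 2 h room-temperature loading, following 16 h compound exposure at 37C. Cells were PR-UAS-bla HEK293T in 2% charcoal-stripped FBS medium. Viability was multiplexed by CellTiter-Glo.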

PGR (gene 5241) [10] = molecular target: PGR (gene 5241) (UniProt P06401); experiment: TOX21_PR_BLA_Followup_Antagonist_ratio: Tox21 HEK293 Progesterone Receptor (PR) Antagonism Beta-lactamase Follow-Up Assay, Ratio (AID 2283934);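 further: PR-UAS-bla HEK293T cells stimulated with 1 nM R5020 agonist for 16 hr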
Method in brief: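 Readout is the blue/green (ch2/ch1) substrate cleavage ratio after 2 hours at room temperature, following 16 hr co-treatment of PR-bla HEK293T cells with compound and 1nM promegestone. Multiplexed CellTiter-Glo viability flags cytotoxicity; DMSO baseline.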

[11] = TOX21_PR_BLA_Followup_Agonist_viability: Viability Assessment in the Tox21 HEK293 Progesterone Receptor (PR) Agonism Beta-lactamase Follow-Up Assay (AID 2283935);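 further: signal loss means lower viability so actives are cytotoxic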
Method in brief: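 Run multiplexed with the beta-lactamase FRET read, this endpoint measures ATP by CellTiter-Glo luminescence (30 min, room temperature). PR-UAS-bla HEK293T cells received compound 6 hr after plating and were then incubated 16 hr at 37C in 2% stripped serum.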

[12] = TOX21_PR_BLA_Followup_Antagonist_viability: Viability Assessment in the Tox21 HEK293 Progesterone Receptor (PR) Antagonism Beta-lactamase Follow-Up Assay (AID 2283936);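 further: cells exposed to compound with R5020 agonist for 16 h; hits lower the luminescence signal meaning cytotoxicity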
Method in brief: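 PR-UAS-bla HEK293T cells in medium with 2% charcoal-stripped FBS were treated with compounds plus R5020 for 16 hr at 37C. After the beta-lactamase read, CellTiter-Glo was added to the same wells and luminescence read after 30 min at room temperature.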

PGR (gene 5241) [13] = molecular target: PGR (gene 5241) (UniProt P06401); experiment: TOX21_PR_LUC_Followup_Agonist: Tox21 HEK293 Progesterone Receptor (PR) Agonism Luciferase Follow-Up Assay (AID 2283937; active means hit-call score of the fitted dose curve at least 0.9, where 1 is the maximum; inactive means score below 0.9)
Method in brief: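 Agonism scored as luciferase induction over DMSO, read by ONE-Glo after 30 min at RT. Compounds were incubated 16 h at 37C on HEK293-PR-A-luc cells (3,000/well, pre-plated 5 h) previously grown 5 days in charcoal-stripped serum.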

PGR (gene 5241) [14] = molecular target: PGR (gene 5241) (UniProt P06401); experiment: TOX21_PR_LUC_Followup_Antagonist: Tox21 HEK293 Progesterone Receptor (PR) Antagonism Luciferase Follow-Up Assay (AID 2283938);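 further: curve fitted upward as signal gain over DMSO baseline despite antagonist label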
Method in brief: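 HEK293-PR-A-luc cells were precultured 5 days in medium with 10% charcoal-stripped FBS, seeded 3,000/well, then exposed to compounds in DMSO for 16 h at 37C. Luciferase was read by ONE-Glo luminescence after 30 min at room temperature.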

[15] = TOX21_PR_LUC_Followup_Agonist_viability: Viability Assessment in the Tox21 HEK293 Progesterone Receptor (PR) Agonism Luciferase Follow-Up Assay (AID 2283941);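 further: loss of signal means cytotoxicity so actives lower viability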
Method in brief: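 Cytotoxicity counter-readout in the PR-A luciferase reporter line HEK293, with 16 h compound exposure at 37C after cells were cultured in charcoal-stripped serum. Cellular ATP quantified by CellTiter-Glo luminescence.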

Measured: AC50

Chain of Cellular tumor antigen p53 (Homo sapiens) (P04637 whole entry, looked up): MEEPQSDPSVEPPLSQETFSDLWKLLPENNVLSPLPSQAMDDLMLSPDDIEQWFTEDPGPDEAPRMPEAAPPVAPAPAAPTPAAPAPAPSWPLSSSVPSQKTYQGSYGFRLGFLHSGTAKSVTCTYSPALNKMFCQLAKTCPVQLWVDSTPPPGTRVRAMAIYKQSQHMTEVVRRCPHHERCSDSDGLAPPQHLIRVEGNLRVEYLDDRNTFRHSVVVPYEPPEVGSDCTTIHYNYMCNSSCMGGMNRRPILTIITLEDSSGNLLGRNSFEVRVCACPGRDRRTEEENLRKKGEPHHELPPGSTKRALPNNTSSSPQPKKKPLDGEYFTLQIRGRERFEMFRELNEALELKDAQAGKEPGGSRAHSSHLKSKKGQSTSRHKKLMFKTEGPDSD
Chain of PGR (gene 5241) (P06401 whole entry, looked up): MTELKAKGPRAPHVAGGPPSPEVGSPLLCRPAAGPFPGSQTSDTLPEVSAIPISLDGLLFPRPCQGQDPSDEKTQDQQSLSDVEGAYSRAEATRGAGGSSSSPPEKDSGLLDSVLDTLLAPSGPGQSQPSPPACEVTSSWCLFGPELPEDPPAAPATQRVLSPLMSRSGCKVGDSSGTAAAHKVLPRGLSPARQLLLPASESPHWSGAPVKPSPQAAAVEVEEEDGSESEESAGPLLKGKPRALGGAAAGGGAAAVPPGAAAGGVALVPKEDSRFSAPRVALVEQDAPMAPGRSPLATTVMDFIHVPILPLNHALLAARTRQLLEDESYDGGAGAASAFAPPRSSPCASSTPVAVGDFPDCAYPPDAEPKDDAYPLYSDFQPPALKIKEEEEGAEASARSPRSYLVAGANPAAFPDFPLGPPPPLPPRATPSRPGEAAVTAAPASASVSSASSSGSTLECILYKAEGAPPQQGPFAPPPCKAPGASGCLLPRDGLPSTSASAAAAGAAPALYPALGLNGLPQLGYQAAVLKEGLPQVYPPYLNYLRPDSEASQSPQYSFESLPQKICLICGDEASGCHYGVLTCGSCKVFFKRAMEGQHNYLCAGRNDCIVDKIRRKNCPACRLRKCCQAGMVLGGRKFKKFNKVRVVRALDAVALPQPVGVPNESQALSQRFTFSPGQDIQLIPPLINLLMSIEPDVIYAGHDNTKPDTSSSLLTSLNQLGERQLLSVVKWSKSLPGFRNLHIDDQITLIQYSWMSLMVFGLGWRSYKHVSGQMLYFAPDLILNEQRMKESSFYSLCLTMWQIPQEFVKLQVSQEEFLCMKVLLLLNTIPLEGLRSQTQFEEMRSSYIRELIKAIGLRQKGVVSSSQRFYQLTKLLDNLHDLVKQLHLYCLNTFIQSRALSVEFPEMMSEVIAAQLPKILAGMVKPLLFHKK

Oc1cc(Cl)c(Cl)c(Cl)c1
active: [1] 44.1 µM | [2] 10.2 µM | [4] 17.3 µM | [5] 69.4 µM | [6] 13.2 µM | [7] 37.5 µM
inactive: [3]

C=CC(=O)OCCN(C)C
inactive: [1] | [2] | [3] | [4] | [5] | [8]

C[C@]12Cc3nonc3C[C@@H]1CC[C@@H]1[C@@H]2CC[C@@]2(C)[C@H]1CC[C@]2(C)O
active: [3] 25.7 µM | [5] 23 µM | PGR (gene 5241) [9] 6.11 µM | [11] 35.1 µM | PGR (gene 5241) [13] 0.862 µM
inactive: all other assays above

Clc1ccc([C@@H]2C[C@H]3CC[C@@H]2N3)cn1
inactive: [1] | [2] | [3] | [4] | [5] | [6] | [7]

Cc1ccccc1-n1c(C)nc2ccccc2c1=O
inactive: [1] | [2] | [3] | [4] | [5] | [6] | [7]
